LASV entry inh: qHTS for Inhibitors of binding or entry into cells for Lassa Virus | AID 540256, 2011 | Lassa virus pseudotype entry inhibition, cell reporter | actives 1.2% (n = 300,000) | Potency, µM (doses to about 37.9 µM), usual class: inhibitors; calls by dose curve; tested in HEK293 cells; also: nearly all actives have a fitted effect of over 50% in size
HCV inhibitor: qHTS Assay for Inhibitors of Hepatitis C Virus (HCV); actives 3.4% (n = 340,000); Potency, µM (highest dose often 41.8 µM), hits mostly inhibitors; Huh7.5.1 HCVcc-Cre infection, luciferase reporter, 44 h; AID 651820, 2012; active = well fitted inhibition curve with a large enough effect; inconclusive = small, poorly fitted or top-dose-only effect, or another doubt; inactive = no such curve, though single readings can be large or run the other way
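Reporter virus HCVcc-Cre (~0.5 moi) infects cells exposed to compound; seeding density 1,000 cells/well with 4 h settling beforehand. Luminescence, 15 sec read, taken 44 h post-infection following a 15 min RT substrate incubation.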
MARV entry inh: qHTS for inhibitors of binding or entry into cells for Marburg Virus. Marburg virus pseudotyped entry inhibition, cell reporter. Potency, µM (top dose mostly 37.8 µM), actives largely listed as inhibitors. actives 1.8% (n = 300,000); calls by dose curve; tested in HEK293 cells
FMDV antiviral: High Throughput Screening for Foot and Mouth Disease Virus Antivirals; Potency, µM (series often up to 57.9 µM), hits mostly inhibitors; FMDV antiviral cell-based qHTS; actives 1.2% (n = 410,000); AID 1159524, 2015; calls by dose curve; tested in HEK293T cells; also: read-out not given here; nearly all actives have a fitted effect of over 45% in size
Shiga inhibitor: A qHTS for Small Molecule Inhibitors of Shiga Toxin. Vero cells, Shiga toxin protein synthesis inhibition reporter. inhibition, % at 38.7 µM. AID 2315, 2010. actives 9.2% (n = 290,000); in the data active = inhibition mostly above about 28%, no sharp cut-off; inactive = mostly below about 43%
Cycloheximide cs: Cycloheximide Counterscreen for Small Molecule Inhibitors of Shiga Toxin; max response, %; actives 12% (n = 300,000); cell reporter, cycloheximide protein synthesis inhibition counterscreen; in the data active = max response mostly above about 13%, no sharp cut-off; inactive = mostly below about 14%; also: read at 38.3 µM for the half of the compounds with a filed dose
A number is an active result; – = inactive; ? = inconclusive; · = no result given; + = active, no number; [ ] = another dose, or the depositor's remark. A selection: hits, their analogues and other compounds. The true share with any hit is near 13%.

SMILES	LASV entry inh	HCV inhibitor	MARV entry inh	FMDV antiviral	Shiga inhibitor	Cycloheximide cs
N=c1n(CCN2CCOCC2)c2ccccc2n1CC(O)COc1ccccc1 (stereo unspecified)	–	–	?	–	–	–
CCOC(=O)N1CCC(NC(=O)c2ccc(N3CCC4(CC3)OCCO4)c([N+](=O)[O-])c2)CC1	?	–	?	25.1µM	–	–
O=C(NC12CC3CC(CC(C3)C1)C2)N1CCN(c2ccccc2)CC1	–	–	–	–	–	–
Cc1cccc(NC(=O)C2C3CCCCC32)c1 (stereo unspecified)	·	–	·	–	25	32
O=C1/C(=C\c2ccccc2)CN(C(=O)CCN2CCCCC2)C/C1=C/c1ccccc1	?	?	1µM	7.9µM	·	·
O=C(CCc1ccccc1)NC(NC(=S)Nc1ccc(Br)cc1)C(Cl)(Cl)Cl (stereo unspecified)	?	2µM	?	·	–	–
CCNCc1cc(Cl)c(OCc2ccccc2)c(OCC)c1	?	?	?	–	–	–
Cc1cccc2c1cnn2C(=O)Nc1ccccc1Br	?	–	?	–	–	–
Cc1cccc(C(=O)Nc2nc3ccc(S(C)(=O)=O)cc3s2)c1	·	?	·	–	88	36
CCOC(=O)c1ccccc1NC(=O)CC(C)CC(=O)O (stereo unspecified)	–	–	–	–	–	–
COc1cc(NC(=O)CCCc2nnc3n(C)c(=O)c4sccc4n23)cc(OC)c1OC	–	·	·	–	·	·
O=C(Nc1ccccc1)Nc1n[nH]c2nnc(-c3ccccc3)c(-c3ccccc3)c12	·	14µM	·	?	–	–
COc1ccc(N2CCN(C(=O)c3oc4ccccc4c3NC(=O)CCc3cc(OC)no3)CC2)cc1	–	?	–	25µM	–	–
CCOC(=O)c1sc(NC(=O)/C=C/c2ccc(OCC)cc2)c(C(=O)OCC)c1C	?	·	·	–	·	·
CCOC(=O)c1ccc(NC(=S)NNC(=O)C2(C)CC2(Cl)Cl)cc1 (stereo unspecified)	–	–	–	–	+	–
NC(=O)c1nsc(C(=O)N(c2ccccc2)C(C(=O)NCc2ccc(F)cc2)c2ccco2)c1N (stereo unspecified)	?	?	?	–	–	–
C=C(C)C1CC=C(C)/C(=N/NC(=O)c2cccs2)C1 (stereo unspecified)	–	–	?	–	77	22
Cc1ccc(C)c(NC(=O)Cn2ncc3c(C)n(Cc4ccc(F)cc4)c(C)c3c2=O)c1	–	·	–	–	·	·
CN(C)c1ccc(C(C(=O)NCc2ccccc2)N(Cc2ccco2)C(=O)c2snc(C(N)=O)c2N)cc1 (stereo unspecified)	?	13µM	?	–	–	–
Cn1c(=O)c2cc(S(=O)(=O)NCCC(=O)Nc3ccc(Cl)cc3)ccc2n(C)c1=O	–	·	–	–	–	–
CS(=O)(=O)c1ccc2nc(NC(=O)Nc3cccc(Cl)c3)sc2c1	?	11µM	?	–	107	31
CCOC(=O)C1=C(C)OC(N)=C(C(=O)OCC)C1c1cccnc1 (stereo unspecified)	–	–	–	–	–	–
O=c1c(-c2ccc(F)cc2)nc2cnc(Oc3ccccc3)nc2n1Cc1cccs1	·	·	·	–	·	·
CC1=NN(C(N)=S)C(=O)C1N=Nc1ccc(S(N)(=O)=O)cc1 (stereo unspecified)	·	–	·	–	·	–
Cc1ccc(Nc2nc(N)nc(CN3CCN(C)CC3)n2)cc1	?	–	–	–	–	32
SMILES	LASV entry inh	HCV inhibitor	MARV entry inh	FMDV antiviral	Shiga inhibitor	Cycloheximide cs
C=C(C(=O)c1ccccc1)C(C)CC(=O)c1ccccc1 (stereo unspecified)	?	?	?	28.2µM	–	–
CCCNC(=O)NS(=O)(=O)c1ccc(Cl)cc1	–	–[8.37 µM]	–	?	–	–
CN(C)CCn1c(=N)n(CC(O)c2ccc(Cl)c(Cl)c2)c2ccccc21 (stereo unspecified)	·	7.1µM	·	?	–	–
CC(C)(C)Nc1nc2ccc([N+](=O)[O-])cc2o1	–	–	–	–	–	19
CCN(CC)CCN(Cc1cc2ccc(C)cc2[nH]c1=O)C(=O)Nc1ccc(Cl)cc1	–	?	?	–	78	38
Cc1nn(C)c(C)c1S(=O)(=O)N1CCC(C(=O)Nc2ccc3c(c2)OCCO3)CC1	·	–	·	–	81	–
O=C(COC(=O)c1cc(-c2ccc(Cl)s2)nc2ccccc12)NCc1ccco1	–	–	?	–	–	15.8
Cc1cccc(NC(=S)NCC(c2cccnc2)N2CCOCC2)c1C (stereo unspecified)	–	–	?	–	–	–
CCN(Cc1ccccc1)S(=O)(=O)c1csc(C(N)=O)c1	·	–	·	–	–	–
Cc1ccc(CSc2ncn(-c3ccccc3)n2)cc1	?	–	–	–	86.3	36.0
Cc1ccc(NC(=O)c2ccc(NCCN)c([N+](=O)[O-])c2)cc1Cl	–	14.1µM	?	–	–	–
COc1ccccc1NC(=S)NC(=O)C1CC1	–	–	?	–	–	–
COc1cccc(NC(=O)c2cc3ccccc3cc2OC)c1	·	–	·	–	108	55
CCCCNC(=S)NNC(=O)c1csc(C(C)C)c1	–	–	?	–	30	–
CCCCN(C)C(=O)c1oc2ccc(S(=O)(=O)N3CCCCCC3)cc2c1C	–	·	–	35.5µM	–	–
c1ccc2[nH]c3cc4ncnc4cc3nc2c1	–	–	–	–	35.8	27.6
Cc1cc(C)nc(N(C#N)Cc2ccc(Cl)cc2)n1	–	–	–	–	–	–
Cc1ccc(NC(=O)Cn2ncc3ccccc32)c(Cl)c1	·	–	·	–	55	52
N[C@@H](Cc1cc(O)c(O)cc1O)C(=O)O	·	·	4µM	·	·	·
OCCC1CN(Cc2nc(-c3ccc(F)cc3)cs2)CCN1CCc1ccccc1 (stereo unspecified)	·	?	·	–	–	–
O=C(Nc1cccc([N+](=O)[O-])c1)c1ccc(CSc2ccccc2)cc1	–	–	–	–	–	–
COc1ccc(C)cc1NC(=O)CNc1ccccc1CN(C)C1CCCCC1	–	–	4.5µM	?	–	–
Cc1cc(SCc2ccccc2Cl)nc(=O)[nH]1	·	–	·	–	–	–
CN(Cc1ccccc1)C(=O)c1nc2ccccn2c1CN1CCc2sccc2C1	–	–	?	–	–	–
CC(C)NOC(=O)c1ccc(Cl)cc1	–	–	–	–	–	46
CCCCNc1ncnc2c1cnn2-c1ccc(C)cc1C	·	?	·	–	–	15.0
N#CCSc1ccccc1NC(=O)COc1ccc(-c2nnco2)cc1	·	–	·	–	·	·
O=C1[C@@H]2[C@H]3CC[C@H](C3)[C@@H]2C(=O)N1O	–	–	–	–	–	–
CC(=O)CCc1oc2ccc([N+](=O)[O-])cc2c1-c1ccc(C)o1	–	–	–	–	–	–
CCOC(=O)N1CCN(c2ccc(S(=O)(=O)N3CCOCC3)cc2[N+](=O)[O-])CC1	–	–	–	–	·	·

Bioassay records: PubChem BioAssay, National Center for Advancing Translational Sciences (NCATS)
